# This is one part of the list. Unmarked numbers belong to inactive results. The rule behind the calls is not given here.
# Test system: Botulinum neurotoxin type F light chain protease (Clostridium botulinum)
# Test: BoNT/F light chain protease inhibitors, confirmation, biochemical, flow cytometry, cherry pick 1 (AID 602140)
# Conditions: multiplex microsphere protease cleavage assay, at 10 µM, hits give high values
row,Compound,inhibition [%]
1,CN(C(=O)c1ccccn1)c1nnc(-c2ccccn2)s1,-3.7
2,CC(C)Cc1nnc(NC(=O)CCC(=O)Nc2ccc3cn[nH]c3c2)s1,-1.9
3,Brc1ccc2ncnc(NCc3cccnc3)c2c1,-1.4
4,COc1ccc(C(=O)Nc2nc(-c3ccc(OC)cc3)c(-c3ccc([N+](=O)[O-])cc3)s2)cc1,4
5,Clc1ccc(-c2ncc3ccccn23)c(Cl)c1,-4.7
6,COc1ccc(Br)cc1CNCCc1cccc(Cl)c1,-10
7,COc1ccc(N(CC(=O)NCCSCc2cccc(Cl)c2)S(C)(=O)=O)cc1,-2.3
8,Cc1ccc(C(=O)COc2cccc(NC(=O)c3ccco3)c2)cc1,-7.2
9,OC(c1ccc(Cl)cc1)C(CN1CCOCC1)c1ccccc1 (stereo unspecified),3.4
10,COCCn1nnnc1C(c1cc2ccc(OC)cc2[nH]c1=O)N1CCc2ccccc2C1 (stereo unspecified),-9.6
11,CC(=O)c1cccc(NC(=O)N2CCCC2C(=O)NCCc2ccccc2)c1 (stereo unspecified),0
12,CCOc1nnc(C)c2c(C)n(-c3cccc(Cl)c3)nc12,18.1
13,CCOCC(=O)NCc1ccc2c(c1)cc(C)n2C,-12.1
14,COc1ccccc1C1CCN(C(=S)Nc2ccc(Br)cc2)CC1,4.3
15,COCc1cc(=O)[nH]c(SC)n1,-4.2
16,CC(=O)Nc1ccc(Oc2ccc3c(c2)C(=O)NC3=O)cc1,-3.5
17,COc1ccccc1CNC(=O)C1Cc2ccccc2C(=O)O1 (stereo unspecified),-1.3
18,CCCN1C2CCCC1CC(NC(=O)c1cccc(OC)c1)C2 (stereo unspecified),0.9
19,CCOc1ccc(NC(=O)CC(Cc2ccc(Cl)cc2)C(=O)O)cc1 (stereo unspecified),-1.5
20,CCN1CCN(C(C(=O)NC2CCCC2)c2cc3c(cc2[N+](=O)[O-])OCO3)CC1 (stereo unspecified),-4.2
21,Cc1ccc2[nH]cc(CCNC(=O)C3CCCCC3)c2c1,0.6
